# Bioassay records from PubChem BioAssay.
# Hits are enriched below; roughly 3.5% of the tested compounds scored in any of these assays.
# FBW7 act: FBW7 E3 ligase activators, primary screen, biochemical, AlphaScreen, human. F-box/WD repeat-containing protein 7 (Homo sapiens), Q969H0. AlphaScreen FBW7–phospho-cyclin E peptide binding, activator screen. normalized activity (activation), % at 26.1 µM. 650,000 compounds, 0.13% hits. AID 1259310, 2017; in the data active means normalized activity above about 1.9%;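 further: purified mutant Fbw7 with reduced substrate affinity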
# Target sequence (Q969H0 whole entry, looked up): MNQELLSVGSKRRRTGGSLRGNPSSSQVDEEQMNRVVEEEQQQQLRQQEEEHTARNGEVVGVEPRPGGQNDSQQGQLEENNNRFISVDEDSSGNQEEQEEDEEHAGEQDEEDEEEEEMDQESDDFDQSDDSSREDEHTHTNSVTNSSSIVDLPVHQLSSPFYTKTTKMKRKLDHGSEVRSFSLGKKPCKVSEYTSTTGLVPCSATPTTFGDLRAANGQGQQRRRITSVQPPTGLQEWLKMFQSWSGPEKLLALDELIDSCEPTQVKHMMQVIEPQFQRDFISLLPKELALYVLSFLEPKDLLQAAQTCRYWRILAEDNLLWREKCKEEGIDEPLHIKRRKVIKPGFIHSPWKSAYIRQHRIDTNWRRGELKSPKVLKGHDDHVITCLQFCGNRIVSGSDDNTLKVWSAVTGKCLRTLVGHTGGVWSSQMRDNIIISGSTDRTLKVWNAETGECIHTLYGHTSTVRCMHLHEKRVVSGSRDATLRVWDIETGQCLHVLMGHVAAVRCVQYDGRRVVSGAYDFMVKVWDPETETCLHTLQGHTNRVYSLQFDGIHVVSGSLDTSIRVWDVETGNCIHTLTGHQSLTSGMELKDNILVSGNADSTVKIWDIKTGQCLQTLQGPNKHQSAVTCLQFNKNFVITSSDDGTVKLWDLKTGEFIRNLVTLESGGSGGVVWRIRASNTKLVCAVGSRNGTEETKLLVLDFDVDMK
# GPR151 ag: activators of human GPR151, primary screen, cell-based, PathHunter beta-arrestin, luminescence | 650,000 compounds, 1% hits | PathHunter beta-arrestin GPR151 cells | activation, % at 11.2 µM | G-protein coupled receptor 151 (Homo sapiens), Q8TDV0 | AID 1508602, 2020; in the data active means activation above about 4.9%;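 further: 0% = median of compound wells and 100% = cells with positive control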
# MITF inh: MITF inhibitors, primary screen, biochemical, AlphaScreen, human. AlphaScreen MITF homodimerization, bead proximity signal. Microphthalmia-associated transcription factor (Homo sapiens), O75030. 650,000 compounds, 0.91% hits. AID 1259374, 2018. inhibition, % at 2.6 µM; in the data active means inhibition above about 50%;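 further: 0% = vehicle wells with protein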
# TEAD-YAP block: TEAD-YAP interaction inhibition, primary screen, TEAD-YAP interaction inhibitor project, luminescence, HEK-TIYL cells. TEAD-Gal4/YAP UAS-luciferase luminescence. inhibition, % at 9.12 µM. 640,000 compounds, 1.4% hits. AID 1259422, 2018; in the data active means inhibition above about 32%;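 further: 0% = median of test compound wells and 100% = reference inhibitor wells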
# The depositor's hits bear a star.
SMILES,FBW7 act,GPR151 ag,MITF inh,TEAD-YAP block
COc1cc(C(Nc2ccccn2)c2ccc3cccnc3c2O)cc(Br)c1OC (configuration not stated),-0.1,-0.1,18.9,76.2*
NC(=O)c1ccc(Oc2ccc(OCc3ccccc3)cc2)c([N+](=O)[O-])c1,0.0,0.0,8.3,10.8
Cc1cnn(C(=O)c2cc(C)oc2C)c1,0.0,1.0,2.0,-5.4
COc1ccc(-c2cc3c(nn2)Nc2ccccc2S3)cc1,0.9,-4.0,8.2,85.6*
COc1ccc(-c2nc(NC3CC3)c3ncn(-c4ccsc4)c3n2)cc1,0.1,1.9,3.0,50.1*
CC(C)(C)NC(=O)CN1CCC(C(=O)c2ccc(F)cc2)CC1,1.0,0.4,15.0,0.5
COc1cc(-c2cnc3ccc(NCC4CC4)nn23)ccc1O,0.1,-1.1,-1.8,-4.4
COc1ccc(CN2CCN(CCCc3ccccc3)C(CCO)C2)cc1OC (configuration not stated),0.2,-0.5,7.4,2.0
COc1cccc(/C=C2/SC(N3CCCC3)=NC2=O)c1OC,-0.1,1.3,-10.5,33.4*
c1ccc2[nH]c(CNc3nc(Nc4ccc(N5CCOCC5)cc4)nc4c3ncn4C3CCCCC3)nc2c1,-0.1,-1.3,13.5,-2.3
O=C(COc1ccc(Cl)cc1)N(Cc1cccc(F)c1)C1CCS(=O)(=O)C1 (configuration not stated),0.0,-1.6,0.0,5.1
CCC(=O)NC(c1ccc2c(c1)OCO2)c1cc([N+](=O)[O-])c2cccnc2c1O (configuration not stated),-0.8,-0.6,62.9*,-13.7
Cc1ccc(CN2CCN(Cc3ccc(C)s3)CC2CCO)o1 (configuration not stated),-0.1,1.5,4.1,1.3
CC1(C(=O)Nc2cccc3ncccc23)Cc2ccccc2C(=O)O1 (configuration not stated),-0.1,0.2,14.4,4.6
COc1cccc(OC)c1C(=O)N1C[C@@H]2C[C@H]1C(=O)N2c1ccccc1Cl,0.1,-1.1,16.2,33.2*
CCOC(=O)c1[nH]c(C)c(C(=O)c2ccccc2Cl)c1C,0.1,0.9,9.0,22.1
COc1ccccc1NC(=O)CSc1nnc(-c2ccncc2)n1-c1ccccc1C,0.0,0.8,1.4,61.9*
COc1cccc(CC(=O)n2nc(N)c3cc4ccc(OC)cc4nc32)c1,0.2,0.2,3.8,8.4
COc1cc2oc(=O)c(CC(=O)NCc3ccccc3)c(C)c2cc1OC,0.3,-1.2,20.3,48.9*
CCOC(=O)C(=Cc1cc(OC)c(OC)cc1Br)C(=O)OCC,0.1,1.9,2.1,42.2*
O=C(CSc1nnc(-c2cccnc2)n1-c1ccccc1Cl)Nc1nccs1,0.0,-0.8,4.8,38.6*
COc1cc(OC)c(-n2c(C)cc(/C=C3/C(=N)N4OC(C)=CC4=NC3=O)c2C)cc1Cl,0.2,0.1,-2.8,7.0
Cc1cccc(-n2ncc3c(N4CCCC4)ncnc32)c1,-0.1,0.2,-0.2,51.7*
CCOc1ccccc1NC(=O)C(C)Oc1ccc(OC)cc1 (configuration not stated),0.1,0.0,-2.8,48.4*
O=C(CSc1nc2ccccc2c(=O)[nH]1)N1CCc2ccccc2C1,0.0,0.1,14.6,-2.1
SMILES,FBW7 act,GPR151 ag,MITF inh,TEAD-YAP block
O=C(O)c1ccc2c(c1)C1C=CCC1C(c1cccc([N+](=O)[O-])c1)N2 (configuration not stated),-0.5,1.1,82.5*,14.4
Brc1cccc(Nc2nc3nonc3nc2NCc2ccco2)c1,0.6,0.2,-4.3,87.1*
CCCc1[nH]nc2c1C(c1c(OC)cc(OC)cc1OC)C(C#N)=C(N)O2 (configuration not stated),-0.2,0.8,11.6,2.7
Cc1cc2c(cc1C)CSC(c1c(O)ccc3cc(Br)ccc13)SC2,0.0,-0.2,0.0,3.4
CC(=O)N(C1=C(N(C)C)C(=O)c2ccccc2C1=O)c1ccc(Cl)c(Cl)c1,-0.7,-4.0,15.0,82.4*
CCOc1cc(/C=C2/SC(=Nc3ccccc3)NC2=O)ccc1O,0.0,-1.0,7.8,52.4*
O=C(Cc1ccccc1)N/N=C/c1ccc(O)c2ncccc12,-0.1,0.8,98.2*,15.1
